Holding throughout (parameters): species or system human, MV4-11 + K-562 + COLO205 + SK-N-BE2 + OVCAR-8
The test system of one test is ACAD11. Conditions: read-out: apparent Kd, n = 1.
Another test has as its system ACVR1B. Conditions: read-out: apparent Kd, n = 1.
A further test deals with DDR1. As to conditions: read-out: apparent Kd, n = 1.
The next test has as its system MAPK14. Conditions: read-out: apparent Kd, n = 1.
A further test relates to TGFBR1. Conditions: read-out: apparent Kd, n = 1.
Another test has as its system ACVR1. Conditions: read-out: apparent Kd; compound concentrations: 100 nM and 1000 nM (sheet 'Samples'), CATDS: 0.132778001486796; n = 1.
Another test concerns SIK2. As to conditions: read-out: apparent Kd, compound concentrations: 100 nM and 1000 nM (sheet 'Samples'), n = 1.
A further test relates to CSK. As to conditions: read-out: apparent Kd; compound concentrations: 100 nM and 1000 nM (sheet 'Samples'), CATDS: 3.4286589805654001E-2; n = 1.
The next test deals with EGFR. Conditions: read-out: apparent Kd, n = 1.
The test system of a further test is LYN. Conditions: read-out: apparent Kd, compound concentrations: 100 nM and 1000 nM (sheet 'Samples'), n = 1.
Another test deals with SRC. Conditions: read-out: apparent Kd, compound concentrations: 100 nM and 1000 nM (sheet 'Samples'), n = 1.
The next test relates to TNK1. As to conditions: read-out: apparent Kd, compound concentrations: 100 nM and 1000 nM (sheet 'Samples'), n = 1.
In another test the test system is AURKB. Conditions: read-out: apparent Kd; compound concentrations: 100 nM and 1000 nM (sheet 'Samples'), CATDS: 5.1121534714452903E-2; n = 1.
A further test deals with EPHA1. Conditions: read-out: apparent Kd, compound concentrations: 100 nM and 1000 nM (sheet 'Samples'), n = 1.
Another test deals with FLT3. Conditions: read-out: apparent Kd, compound concentrations: 100 nM and 1000 nM (sheet 'Samples'), n = 1.
For a further test, the system named is DYRK1A. As to conditions: read-out: apparent Kd; compound concentrations:100 nM and 1000 nM (sheet 'Samples'); n = 1.
The test system of another test is GSK3A. As to conditions: read-out: apparent Kd, n = 1.
A further test concerns GSK3B. Conditions: read-out: apparent Kd, n = 1.
The subject of the next test is AKT2. Conditions: read-out: apparent Kd, n = 1.
The mark [1] stands for this setting: compound concentrations:100 nM and 1000 nM (sheet 'Samples').

For 26 compounds, potency estimated from few doses results are on record in paper PMC11062922 (Nature Chemical Biology, 2023).

Read-outs that look alike come from different tables or passages of the source.

For the compound `Fc1ccc(-c2c(-c3ccncc3)[nH]c3nccnc23)cc1` [RO1155697-000], the potency estimated from few doses in the test with ACAD11 (setting [1]) is 1300 nM; with ACVR1B (setting [1]), 711 nM; in the test with DDR1 (setting [1]), 1010 nM; with MAPK14 (compound concentrations: 100 nM and 1000 nM (sheet 'Samples'), CATDS: 5.8125054995699497E-2), 449 nM; with TGFBR1 (setting [1]), 1950 nM.
As to `Cc1cc(O)cc(C)c1/C=C/c1cncc(-c2nn[nH]n2)c1.Cl` [GW441806A], the potency estimated from few doses is 85.5 nM with ACVR1 and 1540 nM with SIK2 (CATDS: 4.4020639379416998E-2).
For the compound `CN1CCc2ccc(Nc3nccc(-c4c(-c5cccc(NC(=O)c6c(F)cccc6F)c5)nc5ccccn45)n3)cc2C1.Cl` [GSK1010829B], the potency estimated from few doses in the test with CSK is 1380 nM; in the test on DDR1 (compound concentrations: 100 nM and 1000 nM (sheet 'Samples'), CATDS: 3.8396909039531198E-2), 1010 nM; in the test with EGFR (compound concentrations: 100 nM and 1000 nM (sheet 'Samples'), CATDS: 3.29518195590447E-2), 1570 nM; in the test with LYN (CATDS: 6.0028262979631E-2), 403 nM; in the test with SRC (CATDS: 5.29363400907749E-2), 505 nM; in the test on TNK1 (CATDS: 4.6231570261128598E-2) it was 661 nM.
Regarding `CNC(=O)c1ccccc1Nc1nc(Nc2cccc(CS(C)(=O)=O)c2)ncc1C.O=CO` [GSK1520489A], the potency estimated from few doses is 511 nM with ACVR1B (compound concentrations: 100 nM and 1000 nM (sheet 'Samples'), CATDS: 1.2545717700139699E-2); 22.6 nM in the test with AURKB; 389 nM in the test on DDR1 (compound concentrations: 100 nM and 1000 nM (sheet 'Samples'), CATDS: 1.3625362720769099E-2); 382 nM in the test on EGFR (compound concentrations: 100 nM and 1000 nM (sheet 'Samples'), CATDS: 1.37119506592154E-2); 23.8 nM in the test on EPHA1 (CATDS: 4.9501189051371401E-2); 550 nM with FLT3 (CATDS: 1.2283454590930699E-2). In addition, the potency estimated from few doses in the test on LYN (CATDS: 1.17680848685595E-2) is 643 nM; in the test with SIK2 (CATDS: 1.1089332631068699E-2), 813 nM; in the test with SRC (CATDS: 1.1920002971419799E-2), 613 nM; with TGFBR1 (compound concentrations: 100 nM and 1000 nM (sheet 'Samples'), CATDS: 9.4696036955239198E-3) it was 1790 nM; in the test with TNK1 (CATDS: 3.8833580007227697E-2), 35.6 nM.
Regarding `CC(=O)c1c(-c2ccncc2)[nH]c(-c2ccncc2)c1C` [GW493036X], the potency estimated from few doses is 53.7 nM in the test with DYRK1A, 400 nM in the test on GSK3A (setting [1]) and 535 nM in the test on GSK3B (setting [1]).
For the compound `O=C1Nc2ccc(F)cc2/C1=C/c1ccc[nH]1` [RO0272148-000], the potency estimated from few doses with FLT3 (CATDS: 0.86450810261160804) was 98.5 nM.
Consider `Cc1ccc(-n2nc(C(C)(C)C)cc2NC(=O)Nc2ccc(OCCN3CCOCC3)cc2)cc1` [BIRB0876BS], for which the potency estimated from few doses in the test with DDR1 (setting [1]) is 607 nM.
On to `Cc1[nH]nc2c1N=C(c1ccccc1Cl)c1cc([N+](=O)[O-])ccc1N2` [RO0274406-000], for which the potency estimated from few doses in the test with GSK3A (compound concentrations: 100 nM and 1000 nM (sheet 'Samples'), CATDS: 0.10002413728449901) is 504 nM; in the test on GSK3B (compound concentrations: 100 nM and 1000 nM (sheet 'Samples'), CATDS: 0.102894851356177), 472 nM.
As to `COc1ccc(-c2nn3ncccc3c2-c2ccnc(Nc3ccc4c(c3)OCCO4)n2)cc1` [GW827106X], the potency estimated from few doses in the test on ACVR1B (compound concentrations: 100 nM and 1000 nM (sheet 'Samples'), CATDS: 6.5023219002079705E-2) was 849 nM; with DDR1 (compound concentrations: 100 nM and 1000 nM (sheet 'Samples'), CATDS: 9.2725066561010094E-2), 461 nM; in the test on MAPK14 (compound concentrations: 100 nM and 1000 nM (sheet 'Samples'), CATDS: 7.81285273726149E-2), 610 nM; in the test with TGFBR1 (compound concentrations: 100 nM and 1000 nM (sheet 'Samples'), CATDS: 4.6246179171744603E-2), 1810 nM.
For `COc1cc2ncn(-c3cc(O[C@H](C)c4ccccc4Cl)c(C(N)=O)s3)c2cc1OC` [GSK237701A], the potency estimated from few doses in the test on ACAD11 (setting [1]) is 756 nM.
With `Nc1c(C(=O)c2ccccc2)cnn1-c1ccc(F)cc1` [RO1151246-000], the potency estimated from few doses in the test with AKT2 (setting [1]) was 1800 nM; in the test with MAPK14 (compound concentrations: 100 nM and 1000 nM (sheet 'Samples'), CATDS: 4.1752144248388801E-2) it was 1630 nM.
As to `Cn1cc(C2=C(c3cn(CCCCCO)c4ccccc34)C(=O)NC2=O)c2ccccc21` [RO0318053-000], the potency estimated from few doses in the test with GSK3A (compound concentrations: 100 nM and 1000 nM (sheet 'Samples'), CATDS: 0.11270550310053699) was 467 nM; with GSK3B (compound concentrations: 100 nM and 1000 nM (sheet 'Samples'), CATDS: 0.11014328392113699), 504 nM.
For the compound `Cn1cc(C2=C(c3ccccc3[N+](=O)[O-])C(=O)NC2=O)c2ccccc21` [RO0317753-000], the potency estimated from few doses in the test on GSK3A (compound concentrations: 100 nM and 1000 nM (sheet 'Samples'), CATDS: 0.31381008714401198) was 26.1 nM; in the test with GSK3B (compound concentrations: 100 nM and 1000 nM (sheet 'Samples'), CATDS: 0.304149371612502), 27.6 nM.
With `CCS(=O)(=O)c1ccc(OC)c(Nc2ncc(-c3cccc(F)c3)o2)c1` [GW621970X_KCGS], in the test with DYRK1A, the potency estimated from few doses was 1660 nM.
Take `COc1ccc(C2=C(c3cn(C)c4ccccc34)C(=O)NC2=O)cc1OC` [RO3206363-000]: the potency estimated from few doses is 149 nM with AKT2 (compound concentrations: 100 nM and 1000 nM (sheet 'Samples'), CATDS: 8.3129465265060903E-2); 503 nM in the test with GSK3A (compound concentrations: 100 nM and 1000 nM (sheet 'Samples'), CATDS: 4.8098017287816999E-2); 722 nM in the test on GSK3B (compound concentrations: 100 nM and 1000 nM (sheet 'Samples'), CATDS: 4.2103313064090798E-2).
For `Fc1cccc(COc2ccc(Nc3ncncc3C#Cc3ccccc3)cc2Cl)c1` [GW651576X], the potency estimated from few doses with EGFR (compound concentrations: 100 nM and 1000 nM (sheet 'Samples'), CATDS: 8.85764063435832E-2) is 663 nM.
`Clc1ccc(-c2nn3ncccc3c2-c2ccnc(Nc3ccccc3)n2)cc1` [GW829055X]: the potency estimated from few doses with AKT2 (compound concentrations: 100 nM and 1000 nM (sheet 'Samples'), CATDS: 4.03721310315426E-2) is 1150 nM; in the test on LYN (CATDS: 3.75888213105793E-2), 1350 nM.
With `CC(=O)Nc1ccc2c(C3=C(c4cn(C)c5ccccc45)C(=O)NC3=O)cn(C)c2c1` [RO0317596-000], the potency estimated from few doses is 626 nM in the test on GSK3A (compound concentrations: 100 nM and 1000 nM (sheet 'Samples'), CATDS: 0.16934615909466); 1100 nM with GSK3B (compound concentrations: 100 nM and 1000 nM (sheet 'Samples'), CATDS: 0.12883781394947599).
With `COc1ccc(-c2ccncc2)cc1C(N)=O` [GSK605714A], the potency estimated from few doses in the test on ACAD11 (compound concentrations: 100 nM and 1000 nM (sheet 'Samples'), CATDS: 0.66413142428119099) was 619 nM.
Turning to `CS(=O)(=O)c1ccc(-c2nc3n(c2-c2ccncc2)CCC3)cc1` [SKF-105942], the potency estimated from few doses with AKT2 (compound concentrations: 100 nM and 1000 nM (sheet 'Samples'), CATDS: 0.110414115877762) was 2470 nM.
On to `Fc1ccc(-c2ncn(C3CCNCC3)c2-c2ccnc(Oc3ccc4c(c3)OCO4)n2)cc1` [SB-250715], for which the potency estimated from few doses in the test with AKT2 (setting [1]) is 1360 nM; in the test with MAPK14 (setting [1]), 10.7 nM.
For `COc1cc(N2CCN(C(C)C)CC2)ccc1Nc1nc(Nc2cccc(F)c2C(=O)O)c2cc[nH]c2n1` [GSK1819799A], the potency estimated from few doses with AKT2 (compound concentrations: 100 nM and 1000 nM (sheet 'Samples'), CATDS: 4.3054850332127297E-2) was 1950 nM.
Take `Cl.Oc1ccc2ncnc(Nc3ccc(OCc4ccccc4)cc3)c2c1` [GI262866A]: the results for the potency estimated from few doses in the test on EGFR (setting [1]) and with MAPK14 (setting [1]) were 106 nM and 770 nM, respectively.
Turning to `Cn1cc(C2=C(c3cn(CCCN/C(N)=N/[N+](=O)[O-])c4ccccc34)C(=O)NC2=O)c2ccccc21` [RO0318161-000], the potency estimated from few doses in the test with GSK3A (compound concentrations: 100 nM and 1000 nM (sheet 'Samples'), CATDS: 0.30578210093767899) was 1280 nM.
Turning to `Cl.Fc1cccc(COc2ccc(Nc3ncnc4cc(-c5ccc[nH]5)sc34)cc2Cl)c1` [GW693881A], in the test with EGFR (compound concentrations: 100 nM and 1000 nM (sheet 'Samples'), CATDS: 0.260445959414705), the potency estimated from few doses was 495 nM.
Turning to `Nc1ncnc2c1ncn2-c1cccc(F)c1` [SKF-97560], the potency estimated from few doses in the test on ACVR1B (compound concentrations: 100 nM and 1000 nM (sheet 'Samples'), CATDS: 5.4958812802740099E-2) was 352 nM; in the test on EPHA1 (CATDS: 4.4029751359189198E-2), 581 nM; with FLT3 (CATDS: 4.1263088221053297E-2), 684 nM; in the test on MAPK14 (compound concentrations: 100 nM and 1000 nM (sheet 'Samples'), CATDS: 3.4547137011971901E-2), 1140 nM; in the test on TGFBR1 (compound concentrations: 100 nM and 1000 nM (sheet 'Samples'), CATDS: 6.0050656716600502E-2), 293 nM.
